Measurements reported in PubChem BioAssay AID1851 (National Center for Advancing Translational Sciences (NCATS), 2009).
Where “and” joins values, the source holds several entries; their conditions need not be identical. Equal values may be shown once. Hit rate of the full screen: of about 16,000 compounds, about 2,600 (16%) were called active. Another 20% or so got no clear call; they are omitted. Calls come from the whole dose curve; as a rule, active = well fitted curve in the direction sought with a large enough effect; inconclusive = small, poorly fitted or top-dose-only effect, or effect the other way; inactive = no such curve, though single readings can be large or run the other way. Not all results are given here.

Target: Cytochrome P450 2D6 (Homo sapiens) (UniProt P10635)
Sequence (P10635 whole entry, looked up): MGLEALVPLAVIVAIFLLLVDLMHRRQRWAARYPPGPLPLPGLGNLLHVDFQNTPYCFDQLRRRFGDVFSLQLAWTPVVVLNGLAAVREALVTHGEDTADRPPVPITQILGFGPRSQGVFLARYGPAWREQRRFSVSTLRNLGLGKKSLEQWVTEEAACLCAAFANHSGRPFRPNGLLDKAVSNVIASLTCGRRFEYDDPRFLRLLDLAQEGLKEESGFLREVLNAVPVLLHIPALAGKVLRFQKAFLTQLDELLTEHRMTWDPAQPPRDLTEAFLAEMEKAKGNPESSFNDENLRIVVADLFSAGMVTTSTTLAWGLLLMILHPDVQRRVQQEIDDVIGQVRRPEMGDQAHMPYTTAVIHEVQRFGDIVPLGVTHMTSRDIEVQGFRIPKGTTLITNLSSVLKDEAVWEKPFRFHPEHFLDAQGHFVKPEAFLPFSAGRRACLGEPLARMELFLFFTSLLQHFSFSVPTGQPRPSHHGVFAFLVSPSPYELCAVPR
Assay: Cytochrome panel assay with activity outcomes
Details: recombinant CYP, pro-luciferin dealkylation, luminescence, p450-cyp2d6; series mostly up to 57.1 µM; activity, negative = inhibition: at the top concentration
% is set by controls: 0 for no effect and ±100 for the full control effect.

activity, negative = inhibition, inactive:
Cc1n[nH]c(C)c1N=Nc1cc(Cl)ccc1Cl -10.6%, Cn1c(=O)c2c(nc(C(=N)SCC(=O)O)n2C)n(C)c1=O 1.35% [at 11.4 µM], CCOc1ccc2nc3cc(N=Nc4ccc(N)nc4N)ccc3c(N)c2c1 -4.78% [at 11.4 µM], COc1cccc(OCCCOc2ccccc2C(C)C)c1 -22.8%, CCC/C=C(\CCC)C(NC(=O)c1ccc(-c2ccccc2)cc1)c1ccc(C(=O)OC)cc1 (stereo not drawn) 2.92%, COc1cccc(-c2cc(C(F)(F)F)nc(N3CCOCC3)n2)c1 -15%, CC1CCC(=NNC(=O)Cc2ccccc2)CC1 (stereo not drawn) -22%, COCCCNC(=O)C1CC(=O)N(CCc2ccc(OC)c(OC)c2)C1 (stereo not drawn) 10.7%, COCC(=O)N1CCC2(CCCN(Cc3ccccc3)C2)CC1 -3.92%, Cc1ccc(N[C@H](c2ccccc2)c2ccc3cccnc3c2O)cc1 -11.8% [at 11.4 µM], O=C1OCCC1Sc1nnnn1-c1ccccc1 (stereo not drawn) -7%, C[C@@H](C(=O)O)/C(=C/c1ccc2c(c1)OCO2)C(=O)O 14.3% [at 11.4 µM], COCCn1c(=O)c(-c2ccc(Cl)cc2)nc2cnc(N3CCOCC3)nc21 3.63%, CCn1c(/C=C2/C(=O)N(C)c3ccccc32)nc2ccccc2c1=O 25%, O=C1CSC(c2ccccn2)N1c1ccc(Cl)c(Cl)c1 (stereo not drawn) -11.2%, CCOc1cccc2cc(C(N)=O)c(=NCc3ccccc3)oc12 -3.81%, COc1ccc(-c2nc3cnc(OC)nc3n(-c3ccc(OC)cc3)c2=O)cc1 5.64%, CNc1oc(C)nc1S(=O)(=O)c1ccc(C)cc1 1.25%, N#Cc1cccc(-c2ccc3ncnc(NC4CCNCC4)c3c2)c1 -2.46%, Fc1ccc2nc3[nH]c4ccccc4c3nc2c1 -11%, CC(C)c1ccc(/C(C(=O)O)=C(\O)C(=O)O)cc1 0.432% [at 11.4 µM], Cc1nc(SCC(=O)c2cc3ccccc3oc2=O)c(C#N)c(C)c1C(=O)Nc1ccccc1 13.9%, CN1CCN(NC(=O)CN2C(=O)/C(=C/c3c(Cl)cccc3Cl)SC2=S)CC1 -9.02%, O=C(O)[C@@H]1CCCN1Cc1ccc2c(c1)OCO2 7.95% [at 11.4 µM], Cc1ccccc1-c1nc(NC2CCNCC2)c2ccccc2n1 -3.84%, C=C1c2cccc(O)c2C(O)=C2C(=O)[C@@]3(O)C(O)=C(C(N)=O)C(=O)[C@@H](N(C)C)[C@@H]3[C@@H](O)[C@H]12 1.57% [at 25.6 µM], COc1cccc(Cn2c(=O)c(-c3cccs3)nc3cnc(N(C)C)nc32)c1 -4.4%, COc1ccc(C(=O)N2CCC3(CCN(Cc4ccc(C#N)cc4)CC3)CC2)cc1 -12.8%, Cn1c(=O)c(-c2ccc(Cl)cc2)nc2cnc(OCc3ccccc3)nc21 7.5%, S=C1NC2=C(C(c3ccc(Br)cc3)N1)N1CCC2CC1 (stereo not drawn) -19.4%, Cn1cccc1C(=O)N1CCC2(CC1)CN(c1ccccn1)C2 -8.72%, CCc1cc(C(=O)NNC(=S)NCC2CCCO2)cs1 (stereo not drawn) -2.56%, O=C(O)CCSC1=NCCN1 15.4% [at 11.4 µM], N#CCCn1cc(/C=N/O)c(-c2ccc(Cl)cc2)n1 -23.4%, O=C(Oc1ccccc1N1C(=O)C2CCCCC2C1=O)c1ccccc1 (stereo not drawn) -2.61%, COc1cccc(CNC(=O)CCNC(=O)Cn2ccc3ccccc3c2=O)c1 -19.9%, COc1cc2c(cc1OC)C(c1ccc(N)cc1)=NNC(=O)C2 -7.94%, C[N+]1(C)CCc2cc(O)c(O)cc2[C@H]1Cc1ccc(O)c(O)c1 -2.15% [at 11.4 µM], O=C(Cc1ccccc1)N/N=C/C=C/c1cccc([N+](=O)[O-])c1 -14.8%, CN[C@@H]1NC(=O)c2ccccc2N1Cc1ccc(F)cc1 10.6% [at 11.4 µM], CCNc1ncc2nc(C)c(=O)n(Cc3ccc(F)cc3)c2n1 -4.78%, CC(C)(C)N1C(=O)[C@H]2[C@@H]3[C@H](O)[C@H](O)CC(=O)[C@H]3CC[C@H]2C1=O 7.18% [at 11.4 µM], Cc1cccc(Nc2ccccc2C(=O)OCC(=O)N(C)C2CCS(=O)(=O)C2)c1C (stereo not drawn) -27.8%, CCCC[C@@H]1C[C@H]1C(NC(=O)c1cccnc1)c1ccc(-c2ccccc2)cc1 (stereo partly drawn) -5.63%, Cc1ccc2c(c1)C1(SCCS1)C(=O)N2 -11.7%, N#Cc1ccc(CN2CCCC3(CCN(C(=O)c4cccc(F)c4)CC3)C2)cc1 -6.36%, O=C(O)[C@H]1CCCNC1 14.9%

AC50, active:
CC(C/C=N/NC(=O)COc1cc(Cl)ccc1Cl)c1ccccc1 (stereo not drawn) 0.631 µM, Clc1ccc(Cc2nc(-c3cccnc3)no2)cc1 1.78 µM, Cn1c(-c2ccc(F)cc2)cnc1NCc1cccc(F)c1 0.0562 µM, COc1ccc(CNc2nc3ccccc3n2Cc2ccccc2)cc1OC 0.794 µM, CN(C)Cc1ccccc1-c1nc(NCc2ccccc2)c2ccccc2n1 20 µM, Cc1ccc2c(c1)N(CC(=O)NC1CCCc3ccccc31)C(=O)CO2 (stereo not drawn) 12.6 µM, CC[n+]1c(/C=C/Nc2ccccc2)oc2ccccc21 1.41 µM, COc1cccc(CNCCNC(=O)c2nonc2N)c1 3.16 µM, NC(=NCc1ccccc1)NC(=O)c1nc(Cl)c(N)nc1N 15.8 µM and 5.01 µM, Cc1cccc(C)c1-n1c(SCC(=O)NCc2ccco2)nc2ccccc2c1=O 28.2 µM, Cc1cccc(C)c1NC(=O)CN1CCN(CCCC(c2ccc(F)cc2)c2ccc(F)cc2)CC1 5.01 µM
